Screening data as filed in PubChem.
ADAM17 inh: ADAM17 inhibitors, primary screen, biochemical, QFRET. recombinant ADAM17, EDANS/DABCYL FRET peptide cleavage. AID 720648, 2013. hit rate 0.83% among 370,000. inhibition, % at 6.95 µM. Disintegrin and metalloproteinase domain-containing protein 17 (Homo sapiens), P78536;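 active = inhibition above the mean of compounds lying between control limits plus 3 SD, set per campaign, cut at about 8.5% in these data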;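 also: 0% = DMSO-only wells as the low control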
GC-A act: GC-A stimulated cGMP production enhancers – HEK293 GC-A cells, cGMP TR-FRET, EC30 ANP, primary screen | 0% at EC30 ANP, 100% saturating ANP | activation, % at 10 µM | hit rate 0.14% among 370,000 | AID 1671463, 2021; in the data active = activation above about 40%
KLK7 zymogen act: proKLK7 zymogen activators, primary screen, biochemical, fluorescence intensity; hit rate 0.9% among 370,000; activation, % at 7 µM; purified proKLK7, EDANS-DABCYL substrate fluorescence; 100% is mature enzyme control, 0% vehicle;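 active = activation above the mean of all tested compounds plus 3 SD, computed per campaign excluding outliers beyond control limits, cut at about 13% in these data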
ADAM10 inh: human ADAM10 inhibitors, primary screen, biochemical, QFRET, HTS. Disintegrin and metalloproteinase domain-containing protein 10 (Homo sapiens), O14672. recombinant ADAM10, EDANS/DABCYL FRET peptide cleavage, 3 h. inhibition, % at 7 µM. hit rate 0.62% among 370,000. AID 720582, 2013;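 active = inhibition above a per-campaign cutoff equal to the mean of compounds falling between control-based bounds plus 3 SD, cut at about 20% in these data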;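 also: 0% = DMSO wells while the 100% control is not disclosed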
GC-B act: human GC-B receptor activators, primary screen, HEK293 GC-B cells, cGMP TR-FRET, EC30 CNP; AID 1920062, 2024; activation, % at 10 µM; hit rate 0.11% among 370,000; Atrial natriuretic peptide receptor 2 (Homo sapiens), P20594; 0% at EC30 CNP, 100% saturating CNP;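 active = activation at 10 µM reaching about 35% in either raw or pattern-adjusted values, limit read from the data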
proKLK7 act conf: proKLK7 zymogen activators, confirmation, biochemical, fluorescence intensity, triplicate; activation, % at 7 µM; purified proKLK7, EDANS-DABCYL substrate fluorescence; scaled: vehicle 0, mature enzyme 100; AID 686949, 2013; hit rate 68% among 3,200; shares compounds with KLK7 zymogen act;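 active = activation, as change over the incubation, above the mean of all tested compounds plus 3 SD, cut at about 13% in these data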
EDANS-DABCYL int: EDANS-DABCYL substrate optical interference, artefact control for kallikrein-7 zymogen activator project, biochemical, fluorescence intensity, high throughput; AID 686952, 2013; shares compounds with KLK7 zymogen act; hit rate 80% among 3,200; activation, % at 7 µM; no enzyme, 4 h; solvent 0%, active enzyme control 100%;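 active = activation above the all-compound mean plus 3 SD, ignoring values outside control-based bounds, cut at about 4.8% in these data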;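 also: value is the 4 h activation minus the activation read at time zero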
EDANS interf: optically interferes with EDANS-DABCYL fluorescence, kallikrein-7 activator counter-screen; shares compounds with KLK7 zymogen act; EDANS-DABCYL peptide fluorescence interference, no enzyme; EC50, µM; hit rate 20% among 250;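 active = compounds that raise the fluorescence signal in this interference counterscreen, with EC50 at or below 10 µM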;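 also: intact quenched peptide substrate alone read at 355 nm excitation and 520 nm emission; signal is fluorescence gain from T0 to T4 after four hours at room temperature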
Starred values were filed as active, the others as inactive; i = inactive; · = no result shown. Compounds with a hit are over-represented: about 2.2% of the library has one in this group of screens.

SMILES	ADAM17 inh	GC-A act	KLK7 zymogen act	ADAM10 inh	GC-B act	proKLK7 act conf	EDANS-DABCYL int	others
O=C(Oc1ccc2c3c(c(=O)oc2c1)CCC3)c1ccco1	i	1	578*	i	-4	774*	820*
CC1=C(C(=O)OC(C)C)C(c2cccnc2)C2=C(CC(C)(C)CC2=O)N1 (configuration not stated)	-180	0	7	i	3	·	·
COc1ccc(-c2cn3cc(C)ccc3n2)cc1OC	-302	3	13*	i	-3	8	13*
CCCCc1ccc2nc(NC(=O)c3cccs3)sc2c1	-38	-9	·	-132	-16	·	·
C#CCNC(=O)C[C@H]1C[C@@]2(C(=O)OC)C(=C[C@H](C(C)(C)C)O[C@@H]2C)N(Cc2ccco2)C1=O	-3	-21	0	-7	-17	·	·
CCC(C)NC(=O)c1cc2c(=O)n3ccccc3nc2s1 (configuration not stated)	i	8	66*	i	-1	61*	70*
COC(=O)[C@]12C[C@H](CC(=O)NCc3ccc(C)o3)C(=O)N(Cc3ccc4c(c3)OCO4)C1=C[C@H](C(C)(C)C)O[C@@H]2C	3	-3	0	6	-4	·	·
COC(=O)[C@]12C[C@H](CC(=O)NCc3cccc4ccccc34)C(=O)N(Cc3ccc4c(c3)OCO4)C1=C[C@H](C(C)C)O[C@@H]2C1CC1	3	-6	0	12	-16	·	·
CC(C)(C)N(Cc1ccccc1)C(=O)COC(=O)Cn1cnc2ccccc2c1=O	4	1	15*	-5	-8	1	1
COc1ccc(N2C(=O)CSC23C(=O)N2CCCc4cccc3c42)cc1 (configuration not stated)	-3	-14	-1	0	-12	·	·
CCC[C@H]1[C@@H](OC(=O)NCc2cccc(C(F)(F)F)c2)CC[C@@]23CCCN2C(=O)CCC[C@@H]13	7	-20	·	13	-17	·	·
Cc1cccc(NC(=O)c2ccc(S(=O)(=O)N3CCCC3)cc2)c1C	-2	1	0	6	3	·	·
CCOC(=O)[C@]12CCCC=C1N(Cc1ccc(OC)cc1)C(=O)[C@@H]2CC(=O)N1CCN(C(=O)c2ccco2)CC1	0	3	0	-9	2	·	·
O=C1[C@@H](CCc2ccccc2)[C@@H]2c3ccccc3C=NN2[C@@H]2c3ccccc3C=NN12	-1	-9	0	1	-12	·	·
COc1ccc(-n2c(SCC(=O)Nc3ccccc3-c3ccccc3)nnc2-c2ccccn2)cc1	5	-10	0	7	-12	·	·
COc1cc(OCc2ccccc2)c2c(CCC(=O)O)cc(=O)oc2c1	i	1	89*	i	0	59*	58*
CC1(C)Cc2c(sc(NC(=O)c3ccc(C(=O)c4ccccc4)cc3)c2C#N)C(C)(C)N1	1	1	15*	1	4	1	15*
C=CCN(CC=C)c1nc2ccccc2nc1C(C#N)C(=O)OC(C)C (configuration not stated)	-229	1	19*	i	4	22*	22*
